Measurements: PubChem BioAssay (NCI)
Compounds without any hit were thinned out: in the full panel of roughly 83,000, 20% have a hit.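 Compound tested at a single concentration for 48 hours in 96-well plates; a percent growth value below 10 was scored as active.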 Unmarked numbers belong to inactive results. Calls of active or inactive are those of the source.

The compounds below were run on HCC-2998 colon (assay: NCI-60 one-dose screen, 48 h (100 = growth as untreated, 0 = no growth, -100 = all killed)). Conditions: 10 µM unless noted.
Compound `COC(=O)N[C@H]1CCc2c(Br)c(OC)c(OC)c(OC)c2-c2ccc(SC)c(=O)cc21` has a growth of 17.2%. `O=C(N/N=C/c1ccc(N(CCCl)CCCl)cc1)c1cccc2ccccc12` gave a growth of 87.7%. For `O=[N+]([O-])c1c(Br)sc(Br)c1[N+](=O)[O-]`, the growth was 68%. With `COC(=O)C12CC(NC(=O)c3csc([C@@H](C[C@H](C(C)C)N(C)C(=O)[C@@H](NC(=O)[C@H]4CCCCN4C)C(C)C)OC(C)=O)n3)(C1)C2` the growth was 10.4%. In the case of `CC(=O)OC1CCC2(C)C(CCC3C2CC(=O)C2(C)C3CC(Sc3ccc(N(CCCl)CCCl)cc3)C2C(C)=O)C1` (stereo not drawn), the growth is reported as 87.2%. `Oc1c(CCl)cc(Cl)cc1CCl` showed a growth of 96.5%. Work on `CC(=O)OCc1cc[c]([Hg][Cl])o1` yielded a growth of 76.4%. `COc1ccc(O)c(CNC(=O)CN2CCCC2=O)c1` gave a growth of 98.6%. In the case of `CC12CCC(O)CC1=CCC1C2CCC2(C)C(O)CCC12` (stereo not drawn), the growth is reported as 109%. `Cc1cc(N(CCCl)CCCl)ccc1/C=N\NC(=O)c1ccncc1` gave a growth of 107%. Work on `Cc1ccc(C(=O)NCCCOc2ccc(N3C(N)=NC(N)=NC3(C)C)cc2Cl)cc1S(=O)(=O)F` yielded a growth of 89.8%. Work on `Cn1cc(C=O)c2nccnc21` yielded a growth of 109%. `CC(=O)O[C@@H]1CC[C@]2(C)[C@H]3CC[C@]4(C)C(=O)CC[C@H]4[C@@H]3C[C@@H]3SC(N)=N[C@@]32C1` was tested, and the growth was 82.1%. In the case of `OCCNC(Cc1ccccc1)c1ccc2c(c1)OCO2` (stereo not drawn), the growth is reported as 99.3%. With `Nc1ccc2c(c1)Cc1cc(Br)ccc1-2` the growth was 99.7%. With `CN(CCCCN(C)CCOS(C)(=O)=O)CCOS(C)(=O)=O` the growth was 58.4%. `CCn1cnc2c(Nc3cccc(Cl)c3)nc(N[C@@H]3CCCC[C@@H]3N)nc21` was tested, and the growth was 2.16% (active). With `CCCCCC1(CCBr)C(=O)NC(=O)NC1=O` the growth was 115%. `CC(=O)OC[C@]1(C)C=C2C(=O)[C@](C)(O)C3(CC3)C(C)=C2[C@H]1OC(=O)N(C)CCN(C)C(=O)OC(C)(C)C` was tested, and the growth was 6.65% (active). In the case of `CC(C)(C)C(=O)OCOP(=O)(OCOC(=O)C(C)(C)C)C1CCCN(O)C1=O` (stereo not drawn), the growth is reported as 5.6% (active). For `C[C@]12CCc3nc(Nc4ccccc4F)sc3C1=CC[C@@H]1[C@@H]2CC[C@]2(C)C(=O)CC[C@@H]12`, the growth was 80.1%. `O=[N+]([O-])c1cc([N+](=O)[O-])c(Cl)cc1Cl` showed a growth of 38%. `NC(=O)c1c(Br)n(C2OC(CO)C(O)C2O)c2ncnc(N)c12` (stereo not drawn) gave a growth of 18.4%. With `O=[N+]([O-])/C=C\c1ccc(Cl)c(Cl)c1` the growth was 64.1%. `CCOC(=O)C(Cc1ccc(N(CCCl)CCCl)cc1)NC(=O)C(CC(C)C)NC(C)=O` (stereo not drawn) gave a growth of 50.8%. Compound `C[C@@H]1CCC2[C@@H](C)[C@H](OC(=O)CCC(=O)NCCNC(=O)Cc3cc(=O)oc4cc(N(C)C)ccc34)O[C@@H]3O[C@]4(C)CC[C@@H]1C23OO4` (stereo partly drawn) has a growth of 50.2%. Compound `ClCCN(CCCl)c1ccc(-n2cnc3c(Cl)ncnc32)cc1` has a growth of 82.6%. `COc1cccc(/C=C/[N+](=O)[O-])c1` was tested, and the growth was -87.9% (active). `CC(=O)O[C@H]1CC[C@]2(C)[C@H]3CC[C@]4(C)[C@@H](OC(C)=O)CC[C@H]4[C@@H]3[C@@H](C)[C@]2(O)C1` gave a growth of 108%. In the case of `COc1cc2c(c(OC)c1OC)-c1ccc([O-])c(=O)cc1[C@@H](NC(C)=O)CC2.COc1cc2c(c(OC)c1OC)-c1ccc([O-])c(=O)cc1[C@@H](NC(C)=O)CC2.[Cu+2]`, the growth is reported as -14.9% (active). For `CCCCCCCC(=O)OCC(=O)[C@]1(O)Cc2c(O)c3c(c(O)c2[C@@H](OC2CC(N)C(O)C(C)O2)C1)C(=O)c1c(OC)cccc1C3=O` (stereo partly drawn), the growth was -90.1% (active). In the case of `CCCC(C)C1(CC)C(=O)NC(=O)N(C)C1=O` (stereo not drawn), the growth is reported as 97.9%. Work on `CC1(C)N=C(N)N=C(N)N1c1ccc(OCCCNC(=O)Nc2ccc(S(=O)(=O)F)cc2)c(Cl)c1` yielded a growth of 15.3%. With `COC(=O)[C@@H](C)C[C@H](Cc1ccccc1)NC(=O)c1csc([C@@H](C[C@H](C(C)C)N(C)C(=O)C2(NC(=O)[C@H]3CCCCN3C)CCC2)OC(C)=O)n1` the growth was 12.4%. Work on `CNC(=O)Oc1ccc(C(C)(C)C)cc1OC(=O)NC` yielded a growth of 103%. `C/C(=C\c1ccn(-c2ccc(N)cc2)n1)[C@@H]1C[C@@H]2O[C@]2(C)CCC[C@H](C)[C@H](O)[C@@H](C)C(=O)C(C)(C)[C@@H](O)CC(=O)O1` was tested, and the growth was -0.702% (active). For `Nc1ccc(Cl)cc1`, the growth was 106%. `Nc1ccc2c(c1)oc1ccccc12` was tested, and the growth was 97.6%.
